Reference: PubChem BioAssay (EPA / NIEHS)
Where “and” joins values, the source holds several entries; their conditions need not be identical. Equal entries are not always repeated. Records with an inconclusive call do not appear. The source holds several records for some structures; these can differ, active in one and inactive in another. Calls of active or inactive are those of the source. How the source made its calls: active means hit-call score of the fitted dose curve at least 0.9, where 1 is the maximum; inconclusive means response in the unintended direction; inactive means score below 0.9.

Assays:
[1] = biological target: D(1A) dopamine receptor (Homo sapiens) (UniProt P21728); experiment: NVS_GPCR_hDRD1: NovaScreen (NVS) G Protein-Coupled Receptor Assay for human Dopamine Receptor D1 (DRD1) (AID 2283269)
D(1A) dopamine receptor (Homo sapiens), sequence (P21728 whole entry, looked up): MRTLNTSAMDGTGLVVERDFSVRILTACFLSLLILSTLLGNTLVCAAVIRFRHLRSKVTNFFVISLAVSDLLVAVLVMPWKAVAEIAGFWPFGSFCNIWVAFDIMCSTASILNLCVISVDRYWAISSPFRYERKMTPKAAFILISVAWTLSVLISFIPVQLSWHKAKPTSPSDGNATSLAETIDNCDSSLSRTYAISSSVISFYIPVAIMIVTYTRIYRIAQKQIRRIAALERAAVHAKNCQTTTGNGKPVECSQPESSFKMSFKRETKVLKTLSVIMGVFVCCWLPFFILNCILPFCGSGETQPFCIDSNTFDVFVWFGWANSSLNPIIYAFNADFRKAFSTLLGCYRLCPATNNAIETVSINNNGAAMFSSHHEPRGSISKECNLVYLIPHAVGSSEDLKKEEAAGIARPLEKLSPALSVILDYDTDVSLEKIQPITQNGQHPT
Method in brief: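 Cell-free radioligand binding to human DRD1 from HEK293 membranes, read 1 h after dosing by filter-based scintillation counting. Loss of signal versus DMSO baseline marks displacement. Primary screen at 25 uM single concentration in duplicate; actives followed up in concentration series.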

[2] = biological target: human Neurokinin, NK2 Receptor, TACR2 (gene 6865) (UniProt P21452); experiment: NVS_GPCR_hNK2: NovaScreen (NVS) G Protein-Coupled Receptor Assay for human Neurokinin, NK2 Receptor (AID 2283278);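 further: actives reduce bound radioligand signal relative to DMSO baseline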
human Neurokinin, NK2 Receptor, TACR2 (gene 6865), sequence (P21452 whole entry, looked up): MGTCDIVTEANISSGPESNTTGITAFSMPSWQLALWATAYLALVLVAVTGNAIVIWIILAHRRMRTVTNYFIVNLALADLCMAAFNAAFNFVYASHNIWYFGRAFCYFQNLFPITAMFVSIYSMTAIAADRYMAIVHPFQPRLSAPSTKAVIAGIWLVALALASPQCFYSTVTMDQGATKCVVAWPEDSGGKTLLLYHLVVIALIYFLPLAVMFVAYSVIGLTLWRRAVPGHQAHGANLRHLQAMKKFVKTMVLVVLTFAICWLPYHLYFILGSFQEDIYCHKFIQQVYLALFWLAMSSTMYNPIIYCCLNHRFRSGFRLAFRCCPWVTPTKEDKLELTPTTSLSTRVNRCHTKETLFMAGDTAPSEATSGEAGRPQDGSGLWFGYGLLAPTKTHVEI
Method in brief: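 CHO-derived membrane protein, radioligand displacement, filter scintillation read at 4 h post-dose. Single-point 25 uM in duplicate, then concentration series for actives; DMSO as negative control.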

[3] = biological target: human Thromboxane A2 Receptor (TXA2), TBXA2R (gene 6915) (UniProt P21731); experiment: NVS_GPCR_hTXA2: NovaScreen (NVS) G Protein-Coupled Receptor Assay for human Thromboxane A2 Receptor (TXA2) (AID 2283282);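 further: actives reduce bound radioligand signal relative to DMSO baseline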
human Thromboxane A2 Receptor (TXA2), TBXA2R (gene 6915), sequence (P21731 whole entry, looked up): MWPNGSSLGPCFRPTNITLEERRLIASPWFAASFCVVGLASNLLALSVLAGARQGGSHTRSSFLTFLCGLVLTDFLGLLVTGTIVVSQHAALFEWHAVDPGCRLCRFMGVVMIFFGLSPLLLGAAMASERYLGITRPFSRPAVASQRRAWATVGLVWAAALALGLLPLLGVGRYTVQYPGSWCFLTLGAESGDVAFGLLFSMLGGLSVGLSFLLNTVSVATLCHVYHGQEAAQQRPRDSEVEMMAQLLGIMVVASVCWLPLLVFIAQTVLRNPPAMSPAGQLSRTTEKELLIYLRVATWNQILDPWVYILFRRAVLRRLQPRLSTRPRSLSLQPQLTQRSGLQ
Method in brief: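 Human platelet membranes tested for radioligand displacement by filtration and scintillation counting 1 h post-dose. Screened in duplicate at 25 uM; activity fitted as signal loss relative to DMSO.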

[4] = biological target: human Adrenergic, Beta 3 Receptor (Adrb3), ADRB3 (gene 155) (UniProt P13945); experiment: NVS_GPCR_hAdrb3: NovaScreen (NVS) G Protein-Coupled Receptor Assay for human Adrenergic, Beta 3 Receptor (Adrb3) (AID 2283262)
human Adrenergic, Beta 3 Receptor (Adrb3), ADRB3 (gene 155), sequence (P13945 whole entry, looked up): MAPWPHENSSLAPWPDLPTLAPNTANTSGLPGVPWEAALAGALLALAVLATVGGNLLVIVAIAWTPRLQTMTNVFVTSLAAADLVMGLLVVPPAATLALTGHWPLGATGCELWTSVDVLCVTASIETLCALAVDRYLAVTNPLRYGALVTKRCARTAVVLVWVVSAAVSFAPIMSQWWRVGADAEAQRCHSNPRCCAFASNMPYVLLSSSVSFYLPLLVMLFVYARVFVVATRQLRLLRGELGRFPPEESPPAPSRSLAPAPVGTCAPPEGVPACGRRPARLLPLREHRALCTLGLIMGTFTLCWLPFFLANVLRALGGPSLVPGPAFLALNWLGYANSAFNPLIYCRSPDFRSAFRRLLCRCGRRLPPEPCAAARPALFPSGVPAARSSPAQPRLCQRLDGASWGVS
Method in brief: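 Membranes from SK-N-MC cells pretreated with isoproterenol and 8-bromo-cAMP were used in a radioligand competitive displacement binding assay. Binding was read by filter-based scintillation counting 1 hour after dosing. Primary screening was in duplicate at 25 uM, with concentration series in follow-up.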

[5] = biological target: human Adrenergic, Alpha 2A Receptor (Adra2A), ADRA2A (gene 150) (UniProt P08913); experiment: NVS_GPCR_hAdra2A: NovaScreen (NVS) G Protein-Coupled Receptor Assay for human Adrenergic, Alpha 2A Receptor (Adra2A) (AID 2283257)
Method in brief: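 Radioligand filter-binding was run on HT29-derived membranes, cell-free, read by scintillation counting 1 h after dosing. Primary screening was in duplicate at 25 uM, with concentration series in follow-up. Loss of signal versus DMSO indicates displacement.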

[6] = biological target: human Adrenergic, Beta 1 Receptor (Adrb1), ADRB1 (gene 153) (UniProt P08588); experiment: NVS_GPCR_hAdrb1: NovaScreen (NVS) G Protein-Coupled Receptor Assay for human Adrenergic, Beta 1 Receptor (Adrb1) (AID 2283258)
Method in brief: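 Cell-free radioligand displacement on receptor from human neuroepithelioma cells; 2 h after dosing, filter-based scintillation counting. Primary screen in duplicate at 25 uM, actives retested in concentration series; loss of signal vs DMSO baseline.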

[7] = biological target: human Adrenergic, Alpha 2c Receptor (Adra2C), ADRA2C (gene 152) (UniProt P18825); experiment: NVS_GPCR_hAdra2C: NovaScreen (NVS) G Protein-Coupled Receptor Assay for human Adrenergic, Alpha 2c Receptor (Adra2C) (AID 2283259)
human Adrenergic, Alpha 2c Receptor (Adra2C), ADRA2C (gene 152), sequence (P18825 whole entry, looked up): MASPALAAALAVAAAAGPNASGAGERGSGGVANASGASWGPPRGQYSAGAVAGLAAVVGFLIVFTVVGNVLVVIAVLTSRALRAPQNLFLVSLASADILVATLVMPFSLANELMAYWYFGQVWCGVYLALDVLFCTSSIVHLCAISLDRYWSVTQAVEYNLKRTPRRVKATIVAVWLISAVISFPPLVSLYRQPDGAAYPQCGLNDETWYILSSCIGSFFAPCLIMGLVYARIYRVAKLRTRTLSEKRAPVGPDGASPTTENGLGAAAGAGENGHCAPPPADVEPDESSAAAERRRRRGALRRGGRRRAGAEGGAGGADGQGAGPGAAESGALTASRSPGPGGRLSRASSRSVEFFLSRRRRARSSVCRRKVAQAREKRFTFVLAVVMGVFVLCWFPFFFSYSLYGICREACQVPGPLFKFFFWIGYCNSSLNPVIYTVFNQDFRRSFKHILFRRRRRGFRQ
Method in brief: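 Radioligand binding on Sf9-expressed receptor membranes, 1 h after chemical dosing, filter-based scintillation read-out. Loss of binding fitted positively versus DMSO; primary duplicate screen at 25 uM, actives retested in concentration series.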

[8] = biological target: Beta-2 adrenergic receptor (Homo sapiens) (UniProt P07550); experiment: NVS_GPCR_hAdrb2: NovaScreen (NVS) G Protein-Coupled Receptor Assay for human Adrenergic, Beta 2 Receptor (Adrb2) (AID 2283261)
Method in brief: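 Filter-based radioligand binding using receptor prepared from CHO cells, 1 h incubation, scintillation counting. Primary screen in duplicate at 25 uM, actives retested in concentration series; loss of binding relative to DMSO.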

[9] = biological target: human Dopamine Receptor D2 (DRD2), DRD2 (gene 1813) (UniProt P14416); experiment: NVS_GPCR_hDRD2s: NovaScreen (NVS) G Protein-Coupled Receptor Assay for human Dopamine Receptor D2 (DRD2) (AID 2283266)
Method in brief: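 Radioligand displacement used human DRD2 membranes extracted from CHO cells and was read by filter-based scintillation counting after 1.5 hours. Primary screening was in duplicate at 25 uM. Loss of signal versus DMSO was fitted, with concentration series in follow-up.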

[10] = biological target: human Leukotriene B4 Receptor 1 (LTB4-BLT1), LTB4R (gene 1241) (UniProt Q15722); experiment: NVS_GPCR_hLTB4_BLT1: NovaScreen (NVS) G Protein-Coupled Receptor Assay for human Leukotriene B4 Receptor 1 (LTB4-BLT1) (AID 2283271)
Method in brief: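 Radioligand displacement binding on receptor extracted from human neutrophils, cell-free, 1 h after dosing; filter-based scintillation counting. Primary screen in duplicate at 25 uM, actives retested in concentration-response up to 50 uM; loss of signal versus DMSO.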

[11] = biological target: human Muscarinic, M4 Receptor, CHRM4 (gene 1132) (UniProt P08173); experiment: NVS_GPCR_hM4: NovaScreen (NVS) G Protein-Coupled Receptor Assay for human Muscarinic, M4 Receptor (AID 2283274)
human Muscarinic, M4 Receptor, CHRM4 (gene 1132), sequence (P08173 whole entry, looked up): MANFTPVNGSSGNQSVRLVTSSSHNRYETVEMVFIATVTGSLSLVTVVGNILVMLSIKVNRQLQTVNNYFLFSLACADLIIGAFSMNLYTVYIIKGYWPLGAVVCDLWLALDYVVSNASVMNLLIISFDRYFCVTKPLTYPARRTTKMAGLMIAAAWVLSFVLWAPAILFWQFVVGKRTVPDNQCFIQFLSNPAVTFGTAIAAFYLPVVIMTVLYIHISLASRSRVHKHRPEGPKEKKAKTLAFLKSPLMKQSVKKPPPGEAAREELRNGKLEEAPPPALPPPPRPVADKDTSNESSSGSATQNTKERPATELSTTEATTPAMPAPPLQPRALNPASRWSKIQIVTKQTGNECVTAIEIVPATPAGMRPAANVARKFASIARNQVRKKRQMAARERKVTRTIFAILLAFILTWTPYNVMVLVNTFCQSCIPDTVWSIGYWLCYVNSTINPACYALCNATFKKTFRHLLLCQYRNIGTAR
Method in brief: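 Cell-free radioligand displacement using CHO-derived human M4 receptor protein, 1 h after dosing; bound radioactivity by filtration and scintillation counting. Primary screen single 25 uM duplicate, actives followed in concentration series.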

[12] = biological target: Muscarinic acetylcholine receptor M5 (Homo sapiens) (UniProt P08912); experiment: NVS_GPCR_hM5: NovaScreen (NVS) G Protein-Coupled Receptor Assay for human Muscarinic, M5 Receptor (AID 2283275)
Muscarinic acetylcholine receptor M5 (Homo sapiens), sequence (P08912 whole entry, looked up): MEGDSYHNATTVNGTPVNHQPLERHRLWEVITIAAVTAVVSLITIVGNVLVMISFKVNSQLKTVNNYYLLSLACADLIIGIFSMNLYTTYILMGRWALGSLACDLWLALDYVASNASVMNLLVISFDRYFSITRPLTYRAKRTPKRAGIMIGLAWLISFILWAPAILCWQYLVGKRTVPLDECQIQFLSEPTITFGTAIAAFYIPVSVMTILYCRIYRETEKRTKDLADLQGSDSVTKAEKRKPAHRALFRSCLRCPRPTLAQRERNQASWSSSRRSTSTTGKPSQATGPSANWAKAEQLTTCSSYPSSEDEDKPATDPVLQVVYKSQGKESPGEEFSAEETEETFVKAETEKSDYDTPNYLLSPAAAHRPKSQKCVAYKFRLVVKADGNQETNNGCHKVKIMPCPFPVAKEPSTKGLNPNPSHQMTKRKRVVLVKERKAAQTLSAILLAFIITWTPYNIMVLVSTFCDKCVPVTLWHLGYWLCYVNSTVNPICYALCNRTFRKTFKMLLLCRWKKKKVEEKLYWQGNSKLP
Method in brief: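 Radioligand displacement on CHO-derived membrane preparations, 1 h, filter-based scintillation counting. Single-concentration duplicate screen at 25 uM; hits (e.g. 30% inhibition) retested in singleton concentration-response up to 50 uM. Loss of binding fitted versus DMSO.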

[13] = biological target: human Opioid Receptor Delta 1 (Opiate D1), OPRD1 (gene 4985) (UniProt P41143); experiment: NVS_GPCR_hOpiate_D1: NovaScreen (NVS) G Protein-Coupled Receptor Assay for human Opioid Receptor Delta 1 (Opiate D1) (AID 2283280)
human Opioid Receptor Delta 1 (Opiate D1), OPRD1 (gene 4985), sequence (P41143 whole entry, looked up): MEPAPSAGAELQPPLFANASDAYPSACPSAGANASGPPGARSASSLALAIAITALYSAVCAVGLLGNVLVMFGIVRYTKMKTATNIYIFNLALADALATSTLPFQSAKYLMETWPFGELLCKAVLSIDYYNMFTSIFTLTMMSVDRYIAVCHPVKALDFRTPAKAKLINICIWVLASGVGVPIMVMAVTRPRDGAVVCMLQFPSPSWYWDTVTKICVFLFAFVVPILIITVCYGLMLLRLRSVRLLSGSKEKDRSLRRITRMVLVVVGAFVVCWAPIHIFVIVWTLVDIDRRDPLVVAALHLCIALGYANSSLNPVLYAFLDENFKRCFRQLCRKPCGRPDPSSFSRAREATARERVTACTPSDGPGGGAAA
Method in brief: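 Radioligand displacement on membranes from CHO cells expressing the receptor, read by filter scintillation counting 1 h after dosing. Duplicate single-point screen at 25 uM, then concentration series for actives; loss of signal versus DMSO.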

[14] = biological target: human Dopamine Receptor D4.4 (DRD4.4), DRD4 (gene 1815) (UniProt P21917); experiment: NVS_GPCR_hDRD4.4: NovaScreen (NVS) G Protein-Coupled Receptor Assay for human Dopamine Receptor D4.4 (DRD4.4) (AID 2283264)
human Dopamine Receptor D4.4 (DRD4.4), DRD4 (gene 1815), sequence (P21917 whole entry, looked up): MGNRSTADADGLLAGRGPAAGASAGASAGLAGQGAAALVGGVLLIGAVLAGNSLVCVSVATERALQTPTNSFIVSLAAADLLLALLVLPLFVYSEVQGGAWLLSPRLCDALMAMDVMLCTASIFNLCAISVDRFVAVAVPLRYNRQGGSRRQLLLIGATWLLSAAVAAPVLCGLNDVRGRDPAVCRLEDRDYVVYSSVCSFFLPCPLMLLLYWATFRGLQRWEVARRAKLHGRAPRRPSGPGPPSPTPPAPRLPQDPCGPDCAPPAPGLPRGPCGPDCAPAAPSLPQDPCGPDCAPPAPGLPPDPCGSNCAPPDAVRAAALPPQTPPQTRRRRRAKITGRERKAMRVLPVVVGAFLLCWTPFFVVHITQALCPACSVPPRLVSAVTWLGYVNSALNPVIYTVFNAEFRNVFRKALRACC
Method in brief: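 Radioligand displacement on human DRD4.4 from CHO-derived membranes, 1 hour incubation, bound counts read by filtration and scintillation. Primary screen in duplicate at 25 uM; actives followed up in concentration series.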

[15] = biological target: human Histamine 1 Receptor (H1), HRH1 (gene 3269) (UniProt P35367); experiment: NVS_GPCR_hH1: NovaScreen (NVS) G Protein-Coupled Receptor Assay for human Histamine 1 Receptor (H1) (AID 2283268)
Method in brief: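 Cell-free radioligand displacement at human H1 receptor, 1 h, filter scintillation counting; primary screen 25 uM in duplicate, hits in concentration series; loss of binding fitted vs DMSO.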

[16] = biological target: human Purinergic Receptor P2Y, P2RY1 (gene 5028) (UniProt P47900); experiment: NVS_GPCR_hPY2: NovaScreen (NVS) G Protein-Coupled Receptor Assay for human Purinergic Receptor P2Y (AID 2283281)
human Purinergic Receptor P2Y, P2RY1 (gene 5028), sequence (P47900 whole entry, looked up): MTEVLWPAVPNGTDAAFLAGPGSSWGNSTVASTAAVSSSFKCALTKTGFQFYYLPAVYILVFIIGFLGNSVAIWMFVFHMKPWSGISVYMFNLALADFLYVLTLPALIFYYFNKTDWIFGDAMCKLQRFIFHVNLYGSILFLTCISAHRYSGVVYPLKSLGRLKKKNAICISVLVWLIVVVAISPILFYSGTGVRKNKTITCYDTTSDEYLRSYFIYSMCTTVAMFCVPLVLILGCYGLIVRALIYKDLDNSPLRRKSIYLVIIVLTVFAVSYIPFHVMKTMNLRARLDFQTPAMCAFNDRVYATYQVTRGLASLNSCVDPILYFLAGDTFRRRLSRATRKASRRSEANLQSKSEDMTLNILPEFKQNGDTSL
Method in brief: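 Cell-free radioligand binding using U937-derived protein, 1 h after dosing, filter-based scintillation counting. Screened in duplicate at 25 uM; actives rerun as concentration-response up to 50 uM; loss of signal versus DMSO.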

[17] = biological target: Muscarinic acetylcholine receptor M1 (Homo sapiens) (UniProt P11229); experiment: NVS_GPCR_hM1: NovaScreen (NVS) G Protein-Coupled Receptor Assay for human Muscarinic, M1 Receptor (AID 2283270)
Method in brief: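 Cell-free radioligand displacement using membrane protein extracted from CHO cells, read by filter-based scintillation counting 1 h after dosing. Loss of bound signal fitted versus DMSO; primary screen single concentration 25 uM in duplicate, actives followed by concentration series.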

[18] = biological target: Muscarinic acetylcholine receptor M2 (Homo sapiens) (UniProt P08172); experiment: NVS_GPCR_hM2: NovaScreen (NVS) G Protein-Coupled Receptor Assay for human Muscarinic, M2 Receptor (AID 2283273)
Muscarinic acetylcholine receptor M2 (Homo sapiens), sequence (P08172 whole entry, looked up): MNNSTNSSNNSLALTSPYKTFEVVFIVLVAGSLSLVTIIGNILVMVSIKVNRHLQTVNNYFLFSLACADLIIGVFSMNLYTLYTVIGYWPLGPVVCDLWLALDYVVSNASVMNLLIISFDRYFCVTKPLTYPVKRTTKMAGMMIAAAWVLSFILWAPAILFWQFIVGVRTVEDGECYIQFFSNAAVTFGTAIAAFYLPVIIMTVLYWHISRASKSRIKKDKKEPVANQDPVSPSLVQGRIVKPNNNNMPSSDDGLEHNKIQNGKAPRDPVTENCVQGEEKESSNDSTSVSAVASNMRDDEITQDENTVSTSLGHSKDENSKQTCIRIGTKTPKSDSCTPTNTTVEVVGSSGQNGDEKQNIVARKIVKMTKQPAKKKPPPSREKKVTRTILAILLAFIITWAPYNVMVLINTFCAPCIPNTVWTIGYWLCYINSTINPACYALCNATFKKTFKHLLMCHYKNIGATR
Method in brief: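 Radioligand displacement on human M2 receptor membranes from CHO cells, 1 h incubation, filtration with scintillation counting. Primary screen in duplicate at 25 uM; actives retested in concentration series; loss of signal fitted versus DMSO.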

[19] = biological target: human Endothelin Receptor Type A (ETA), EDNRA (gene 1909) (UniProt P25101); experiment: NVS_GPCR_hETA: NovaScreen (NVS) G Protein-Coupled Receptor Assay for human Endothelin Receptor Type A (ETA) (AID 2283265)
Method in brief: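 Cell-free radioligand displacement using SH-SY5Y-derived protein, 3 h incubation, filter-based scintillation counting. Primary screen in duplicate at 25 uM; actives then run in concentration-response up to 50 uM; loss of binding fitted versus DMSO.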

[20] = biological target: human Neurotensin Receptor (NTS), NTSR1 (gene 4923) (UniProt P30989); experiment: NVS_GPCR_hNTS: NovaScreen (NVS) G Protein-Coupled Receptor Assay for human Neurotensin Receptor (NTS) (AID 2283279)
Method in brief: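 Radioligand displacement on human NTSR1 protein from CHO cells, cell-free, 1 h, filter-based scintillation counting. Primary screen at 25 uM in duplicate; hits rerun in concentration-response up to 50 uM.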

Clc1ccc(Nc2nnc(Cc3ccncc3)c3ccccc23)cc1
AC50 [1]: 16 µM (active)
AC50 [2]: 3.61 µM (active)
AC50 [3]: 0.417 µM (active)

COc1cc(OC)nc(NC(=O)NS(=O)(=O)Nc2ccccc2C(=O)N(C)C)n1
outcome [1]: inactive

CC=O
outcome [1]: inactive
outcome [3]: inactive

O=C(CCCN1CCC(O)(c2ccc(Cl)cc2)CC1)c1ccc(F)cc1
outcome [4]: inactive
outcome [2]: inactive

N=C(N)c1ccc(OCCCCCOc2ccc(C(=N)N)cc2)cc1
AC50 [5]: 23.2 µM (active)
AC50 [6]: 20.4 µM (active)
AC50 [7]: 7.57 µM (active)
AC50 [8]: 21.9 µM (active)
outcome [9]: inactive
AC50 [1]: 12.3 µM (active)
outcome [10]: inactive
AC50 [11]: 2.83 µM (active)
AC50 [12]: 8.19 µM (active)
outcome [2]: inactive
AC50 [13]: 8.49 µM (active)

CCCCCCCCCCCCOS(=O)(=O)O
AC50 [7]: 16.4 µM (active)
AC50 [14]: 25 µM (active)
outcome [15]: inactive
AC50 [1]: 37.6 µM (active)
AC50 [13]: 18.6 µM (active)
outcome [16]: inactive
AC50 [3]: 7.92 µM (active)

CCCCCc1ccc(O)cc1
outcome [2]: inactive

CCCCCCCC(OC)OC
AC50 [3]: 0.0748 µM (active)

O=C1OC2(c3ccccc31)c1cc(I)c(O)c(I)c1Oc1c2cc(I)c(O)c1I
AC50 [1]: 0.594 µM (active)
AC50 [2]: 1.78 µM (active)
AC50 [3]: 1.24 µM (active)

CCC(=O)O
outcome [3]: inactive

CC1=NN(c2ccccc2)C(=O)C1
outcome [3]: inactive

Cc1[nH]nc2c1N=C(c1ccccc1Cl)c1cc([N+](=O)[O-])ccc1N2
outcome [7]: inactive

CCCCC=O
outcome [16]: inactive

NC(=NCCCCCCN=C(N)/N=C(\N)Nc1ccc(Cl)cc1)/N=C(\N)Nc1ccc(Cl)cc1
AC50 [1]: 0.618 µM (active)
AC50 [17]: 3.15 µM (active)
AC50 [2]: 2.18 µM (active)

OCC(CO)(CBr)CBr
outcome [3]: inactive

CN(Cc1cnc2nc(N)nc(N)c2n1)c1ccc(C(=O)N[C@@H](CCC(=O)O)C(=O)O)cc1
outcome [7]: inactive
outcome [4]: inactive
AC50 [9]: 22 µM (active)
AC50 [1]: 25 µM (active)
outcome [11]: inactive
outcome [12]: inactive
AC50 [2]: 2.6 µM (active)
AC50 [13]: 25 µM (active)

CCc1cccc(CC)c1NC(=O)C(=O)O
outcome [1]: inactive

CC(C)(C)c1ccc(O)c(O)c1
AC50 [1]: 25 µM (active)
AC50 [2]: 16 µM (active)
outcome [2]: inactive

C=Cc1ccc(O)c(OC)c1
outcome [3]: inactive

CN(C)c1ccc(C(=C2C=CC(=[N+](C)C)C=C2)c2ccccc2)cc1
AC50 [1]: 2.97 µM (active) and 3.18 µM (active)
AC50 [18]: 4.03 µM (active) and 2.32 µM (active)
AC50 [2]: 5.94 µM (active) and 1.63 µM (active)
AC50 [3]: 12.5 µM (active)
outcome [3]: inactive

CCOC(=O)CN[C@@H](C(=O)N1CC[C@H]1C(=O)NCc1ccc(/C(N)=N/O)cc1)C1CCCCC1
outcome [1]: inactive

C[C@]12CC[C@@H]3c4ccc(O)cc4CC[C@H]3[C@@H]1C[C@@H](O)[C@@H]2O
outcome [3]: inactive

O=C1c2ccc(O)c(O)c2C(=O)c2c(O)ccc(O)c21
outcome [1]: inactive

NS(=O)(=O)O
outcome [3]: inactive

CC(O)COc1ccccc1 (centres undefined)
outcome [3]: inactive

CC[N+](CC)(CC)Cc1ccccc1
AC50 [18]: 21.5 µM (active)

CCCCc1oc2ccccc2c1C(=O)c1cc(I)c(OCCN(CC)CC)c(I)c1
AC50 [14]: 18.9 µM (active)
AC50 [19]: 0.59 µM (active)
AC50 [11]: 4.41 µM (active)
AC50 [12]: 4.86 µM (active)
AC50 [2]: 11.4 µM (active)
AC50 [20]: 7.41 µM (active)

CCCCCCCCCCCCCCCCCC[N+](C)(C)Cc1ccccc1
AC50 [1]: 2.22 µM (active)
AC50 [18]: 0.314 µM (active)
AC50 [2]: 2.55 µM (active)

CCCCCCCCC(C)=O
outcome [1]: inactive

C/C=C/C(=O)C1=C(C)CCCC1(C)C
outcome [1]: inactive
